According to PubChem BioAssay (Tox21):
Results filed as inconclusive are left out. Where a call stands in place of a potency, no number is given. Unmarked numbers belong to inactive results. The source made the active and inactive calls. Calls follow the shape of the full dose curve.

Test: p53 small molecule agonists, cell-based qHTS assay with rat liver microsomes: qHTS cell viability counter screen (AID 1963580); also: nearly all actives have a fitted effect of over 45% in size
Conditions: p53RE-bla HCT-116 + rat microsomes, ATP viability, 16 h; series mostly up to 66 µM; activity change, negative = cytotoxicity: at the top concentration
Text: National Center for Advancing Translational Sciences [NCATS]
Division of Preclinical Innovation [DPI]
U.S. Environmental Protection Agency [EPA]
National Institutes of Environmental Health Sciences [NIEHS]
National Toxicology Program [NTP]
U.S. Food and Drug Administration [FDA]
p53, a tumor suppressor protein, is activated following cellular insult, including DNA damage and other cellular stresses. The activation of p53 regulates cell fate by inducing DNA repair, cell cycle arrest, apoptosis, or cellular senescence. The activation of p53, therefore, is a good indicator of DNA damage and other cellular stresses. The CellSensor p53RE-bla HCT-116 cell line contains a stably integrated beta-lactamase reporter gene under control of the p53 response elements. The activation of the reporter gene under culture conditions can be detected by fluorescence intensity. This cell line was used to screen the Tox21 10K compound library in the condition of presence of rat liver microsomes and to identify agonists that activate the p53 signaling pathway after in vitro metabolic activation (Ooka et al., Archive of Toxicology 96:1975-1987, 2022). The cytotoxicity of the Tox21 compound library against the p53 RE-bla HCT-116 cell line was tested in parallel by measuring the intra cellular ATP content in the same wells.
Tox21 Assay Protocol Summary:
The p53RE-bla cells were dispensed at 4,000cells/3ul/well in 1536-well black-clear bottom plates. After the assay plates were incubated at 37 C, 5% CO2 incubator for 5 hours, 23 nL of compounds dissolved in DMSO, positive controls or DMSO only was transferred to the assay plate. Following compound addition, 3 uL of rat liver microsomes (Molecular Toxicology, Boone, NC) at final concentration of 0.5 mg/mL and 1uL of B-Nicotinamide adenine dinucleotide 2'-phosphate (NADPH) at final concentration of 0.5 mg/mL were transferred to the assay plate. The plates were incubated at 37 C for 16 hours. 1 uL of LiveBLAzer detection mixture was added to each well and the plates were incubated at room temperature in the dark for 2 h. Fluorescence intensity at 460 and 530 nm emission and 405 nm excitation were measured by an Envision plate reader. For cell viability readout that measures cytotoxicity, 4 ul/well of CellTiter-Glo reagent was added into the assay plates using a Flying Reagent Dispenser. After 30 min incubation at room temperature, the luminescence intensity in the plates was measured using a ViewLux plate reader.

Structure (SMILES) | Potency | activity change, negative = cytotoxicity [%]
CC(=O)C(C)C | inactive | –
CCCCCCCCCC(=O)O | inactive | –
CC1(C)S[C@@H]2[C@H](NC(=O)[C@H](N)c3ccccc3)C(=O)N2[C@H]1C(=O)O | inactive | –
CC(C)OB(OC(C)C)OC(C)C | – | 0.323
CC(O)C(=O)O (stereo not given) | inactive | –
COc1ccc([N+](=O)[O-])cc1N | inactive | –
c1ccc(Nc2ccccc2)cc1 | inactive | –
COc1cc(NC(=O)CC(C)=O)c(OC)cc1Cl | inactive | –
CC(=O)c1ccc(S(=O)(=O)NC(=O)NC2CCCCC2)cc1 | inactive | –
CCn1c2ccccc2c2cc(N)ccc21 | inactive | –
C[C@]12CC[C@@H]3c4ccc(O)cc4C[C@@H](CCCCCCCCCS(=O)CCCC(F)(F)C(F)(F)F)[C@H]3[C@@H]1CC[C@@H]2O (stereo not given in full) | inactive | –
CCC(C)C=O (stereo not given) | inactive | –
Nc1cccc(C(F)(F)F)c1 | inactive | –
CCCNC(=O)NS(=O)(=O)c1ccc(Cl)cc1 | inactive | –
O=c1c(O)c(-c2ccc(O)c(O)c2)oc2cc(O)cc(O)c12 | inactive | –
CC(=O)c1ccccc1 | inactive | –
CCCCC/C=C\C/C=C\CCCCCCCC(=O)O | inactive | –
OCc1cccnc1 | inactive | –
Cc1ccc(C)c(O)c1C | inactive | –
O=C1CCCC1 | inactive | –

Structure (SMILES) | Potency | activity change, negative = cytotoxicity [%]
CN(C)CCOC(=O)COc1ccc(Cl)cc1 | inactive | –
Cc1ccc2ncccc2c1 | inactive | –
O=C(O)c1cc(C(=O)O)cc(S(=O)(=O)O)c1 | inactive | –
ClC1=C(Cl)C(Cl)(Cl)C(Cl)=C1Cl | inactive | –
CCCCC1(COC(=O)CCC(=O)O)C(=O)N(c2ccccc2)N(c2ccccc2)C1=O | inactive | –
Oc1ccccc1 | inactive | –
CC(C)(C)[C@@H](O)[C@@H](Cc1ccc(Cl)cc1)n1cncn1 | – | 1.56
COC(=O)c1ccc(C)cc1 | – | 0.0741
NC(CO)(CO)CO | inactive | –
COC(=O)c1ccccc1O | – | -1.08
CCCC[P+](CCCC)(CCCC)CCCC | inactive | –
O=c1cc[nH]c(=O)[nH]1 | inactive | –
CC(O)(P(=O)(O)O)P(=O)(O)O | inactive | –
CCCCOC(=O)CCCCCCCCC(=O)OCCCC | inactive | –
COc1ccccc1OCC(O)CO (stereo not given) | inactive | –
Cc1cccc(C)c1O | – | 0.65
Oc1ccc(O)cc1 | inactive | –
C/C=C(C)/C=C/C=C(C)C | inactive | –
CCCc1cc(=O)[nH]c(=S)[nH]1 | inactive | –
NC(=O)c1cnccn1 | inactive | –
